# T1: SPRED2 1-124 WH1 (domain begin residue: 1, domain end residue: 124), Q7Z698
# T1 chain: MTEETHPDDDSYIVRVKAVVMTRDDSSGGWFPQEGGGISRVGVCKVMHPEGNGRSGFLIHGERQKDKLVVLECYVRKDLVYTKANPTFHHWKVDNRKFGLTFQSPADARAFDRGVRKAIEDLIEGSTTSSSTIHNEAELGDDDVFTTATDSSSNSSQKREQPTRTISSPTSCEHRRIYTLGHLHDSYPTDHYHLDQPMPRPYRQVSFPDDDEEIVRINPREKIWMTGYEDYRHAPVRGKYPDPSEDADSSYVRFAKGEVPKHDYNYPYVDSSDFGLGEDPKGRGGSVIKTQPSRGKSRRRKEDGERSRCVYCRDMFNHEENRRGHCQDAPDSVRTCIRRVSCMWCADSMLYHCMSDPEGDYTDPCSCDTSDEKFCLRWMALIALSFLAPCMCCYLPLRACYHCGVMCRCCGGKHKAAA
# T2: SHC1 149-317 PID (domain begin residue: 149, domain end residue: 317), P29353
# T2 chain: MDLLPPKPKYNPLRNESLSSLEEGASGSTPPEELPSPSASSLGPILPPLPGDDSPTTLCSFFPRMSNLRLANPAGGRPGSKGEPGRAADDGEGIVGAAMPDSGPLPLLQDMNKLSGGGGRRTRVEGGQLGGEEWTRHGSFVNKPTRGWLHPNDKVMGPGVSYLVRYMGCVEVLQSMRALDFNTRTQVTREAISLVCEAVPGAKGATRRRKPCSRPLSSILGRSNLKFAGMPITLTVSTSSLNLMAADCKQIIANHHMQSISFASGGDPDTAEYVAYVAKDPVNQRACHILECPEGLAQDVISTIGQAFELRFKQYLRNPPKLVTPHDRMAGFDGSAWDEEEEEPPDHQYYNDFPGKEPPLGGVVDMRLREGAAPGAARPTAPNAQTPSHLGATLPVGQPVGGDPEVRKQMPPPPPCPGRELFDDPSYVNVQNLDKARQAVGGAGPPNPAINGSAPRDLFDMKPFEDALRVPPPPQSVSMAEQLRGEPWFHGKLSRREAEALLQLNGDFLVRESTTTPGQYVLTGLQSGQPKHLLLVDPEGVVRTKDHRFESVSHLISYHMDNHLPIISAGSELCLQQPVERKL
# T3: SPSB2 26-221 SPRY (domain begin residue: 26, domain end residue: 221), Q99619
# T3 chain: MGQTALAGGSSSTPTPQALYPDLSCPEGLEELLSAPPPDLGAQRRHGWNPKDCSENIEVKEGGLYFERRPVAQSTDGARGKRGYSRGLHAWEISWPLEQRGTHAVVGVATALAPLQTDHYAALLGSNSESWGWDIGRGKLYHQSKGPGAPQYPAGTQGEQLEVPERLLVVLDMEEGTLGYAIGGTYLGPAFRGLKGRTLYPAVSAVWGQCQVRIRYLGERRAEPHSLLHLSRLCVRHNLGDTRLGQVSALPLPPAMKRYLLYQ
# T4: SND1 650-910 TUDOR+SNase (domain begin residue: 650, domain end residue: 910), Q7KZF4
# T4 chain: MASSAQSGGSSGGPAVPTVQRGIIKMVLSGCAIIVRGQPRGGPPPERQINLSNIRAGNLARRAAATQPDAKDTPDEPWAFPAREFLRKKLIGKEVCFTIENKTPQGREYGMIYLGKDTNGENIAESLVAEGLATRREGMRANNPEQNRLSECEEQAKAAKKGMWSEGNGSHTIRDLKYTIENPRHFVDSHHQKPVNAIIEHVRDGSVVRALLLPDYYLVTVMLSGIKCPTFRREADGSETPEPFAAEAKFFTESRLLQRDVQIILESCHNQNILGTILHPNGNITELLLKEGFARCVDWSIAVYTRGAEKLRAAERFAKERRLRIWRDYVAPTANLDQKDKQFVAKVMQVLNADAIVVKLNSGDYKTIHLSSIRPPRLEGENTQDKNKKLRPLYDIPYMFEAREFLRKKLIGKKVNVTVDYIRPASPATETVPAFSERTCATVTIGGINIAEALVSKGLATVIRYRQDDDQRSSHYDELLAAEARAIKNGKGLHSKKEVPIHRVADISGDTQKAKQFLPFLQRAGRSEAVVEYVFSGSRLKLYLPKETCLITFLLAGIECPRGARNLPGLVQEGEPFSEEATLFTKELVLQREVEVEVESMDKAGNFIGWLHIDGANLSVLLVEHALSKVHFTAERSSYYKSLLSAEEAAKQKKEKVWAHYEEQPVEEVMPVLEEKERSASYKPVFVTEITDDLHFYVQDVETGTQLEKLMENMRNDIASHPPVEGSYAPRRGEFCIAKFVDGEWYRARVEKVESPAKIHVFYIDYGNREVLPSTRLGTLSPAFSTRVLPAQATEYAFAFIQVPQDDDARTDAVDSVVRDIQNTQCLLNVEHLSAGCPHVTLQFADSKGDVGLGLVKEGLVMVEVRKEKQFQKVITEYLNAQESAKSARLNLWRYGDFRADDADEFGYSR
# T5: SPRED3 1-117 WH1 (domain begin residue: 1, domain end residue: 117), Q2MJR0
# T5 chain: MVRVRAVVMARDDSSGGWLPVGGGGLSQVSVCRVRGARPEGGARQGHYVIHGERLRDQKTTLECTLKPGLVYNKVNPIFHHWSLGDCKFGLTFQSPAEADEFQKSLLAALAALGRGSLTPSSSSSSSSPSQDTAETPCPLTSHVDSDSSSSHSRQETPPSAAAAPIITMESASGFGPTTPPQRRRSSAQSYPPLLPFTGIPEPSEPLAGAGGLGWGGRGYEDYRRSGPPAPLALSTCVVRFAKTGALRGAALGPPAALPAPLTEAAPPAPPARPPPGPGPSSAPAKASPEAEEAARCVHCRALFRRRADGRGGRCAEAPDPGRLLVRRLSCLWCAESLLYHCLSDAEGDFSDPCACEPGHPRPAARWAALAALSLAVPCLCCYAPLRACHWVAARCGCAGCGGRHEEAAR
# T6: SPRED1 13-131 WH1 (domain begin residue: 13, domain end residue: 131), Q7Z699
# T6 chain: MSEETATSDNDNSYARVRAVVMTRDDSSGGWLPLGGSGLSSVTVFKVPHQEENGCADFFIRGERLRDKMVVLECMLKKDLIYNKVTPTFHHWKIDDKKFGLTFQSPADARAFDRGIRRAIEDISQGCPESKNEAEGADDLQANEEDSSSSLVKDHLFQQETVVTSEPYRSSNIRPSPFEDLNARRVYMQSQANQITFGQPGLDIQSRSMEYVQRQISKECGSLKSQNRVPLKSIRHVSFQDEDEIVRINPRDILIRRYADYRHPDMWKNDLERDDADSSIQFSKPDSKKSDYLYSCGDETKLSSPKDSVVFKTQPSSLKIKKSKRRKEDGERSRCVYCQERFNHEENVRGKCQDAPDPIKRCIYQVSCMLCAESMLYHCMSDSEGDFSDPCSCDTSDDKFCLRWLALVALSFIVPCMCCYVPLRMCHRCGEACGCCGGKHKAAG
# T7: SPAG1 615-745 TPR_1 (domain begin residue: 615, domain end residue: 745), Q07617
# T7 chain: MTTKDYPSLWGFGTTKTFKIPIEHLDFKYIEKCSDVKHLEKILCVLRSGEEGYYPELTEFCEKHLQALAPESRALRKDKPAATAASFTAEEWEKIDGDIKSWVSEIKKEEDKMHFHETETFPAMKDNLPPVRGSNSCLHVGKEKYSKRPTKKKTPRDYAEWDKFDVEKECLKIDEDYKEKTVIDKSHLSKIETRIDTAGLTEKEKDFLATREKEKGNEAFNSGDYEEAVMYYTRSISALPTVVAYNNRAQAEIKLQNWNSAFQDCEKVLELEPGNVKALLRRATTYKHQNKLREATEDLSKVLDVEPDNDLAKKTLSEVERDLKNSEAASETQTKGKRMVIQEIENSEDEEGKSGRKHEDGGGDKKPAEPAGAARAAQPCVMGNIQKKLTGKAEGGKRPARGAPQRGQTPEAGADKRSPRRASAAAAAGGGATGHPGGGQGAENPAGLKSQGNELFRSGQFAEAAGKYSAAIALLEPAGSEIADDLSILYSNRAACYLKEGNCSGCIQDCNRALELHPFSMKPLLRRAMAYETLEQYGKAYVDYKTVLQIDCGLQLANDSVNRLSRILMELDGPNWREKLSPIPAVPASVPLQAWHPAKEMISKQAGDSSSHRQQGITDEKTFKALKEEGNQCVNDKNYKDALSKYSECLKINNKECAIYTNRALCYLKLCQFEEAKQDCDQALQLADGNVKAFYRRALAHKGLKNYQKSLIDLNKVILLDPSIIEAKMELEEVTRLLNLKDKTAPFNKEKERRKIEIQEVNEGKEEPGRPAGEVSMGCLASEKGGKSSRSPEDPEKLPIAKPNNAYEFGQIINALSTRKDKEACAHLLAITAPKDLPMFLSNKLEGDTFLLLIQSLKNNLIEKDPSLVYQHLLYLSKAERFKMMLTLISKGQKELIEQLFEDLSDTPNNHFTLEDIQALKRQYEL
# Molecular target: T1, SPRED2 1-124 WH1 (domain begin residue: …
# Experiment: phage ELISA signal ratio (GST-PRM binding over GST background); higher = stronger binding of peptide-phage to the PRM
# Outline: (§1)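 Each value is the phage ELISA signal on the glutathione S-transferase (GST)-domain fusion divided by the signal on GST alone. Human peptide recognition domains were expressed in 96-well plates, fused to the C-terminus of GST, and selected against an M13 phage library carrying randomized, cysteine-free, glycine-flanked hexadecapeptides on the gene-8 major coat protein. After five selection rounds, approximately 48 individual clones from rounds 4 and 5 were tested by phage ELISA, and positive clones were sequenced.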
row,Binder,phage ELISA signal ratio
1,TWGWFDTGEAWSTMSM,10
2,HPIFNDAGGLQGWFSY,11.1
3,NLWPEVEPIMDNWQPS,6.67
4,PVQWGDWSYPYDLSGQ,12.6
5,GIVPWWHDSGDHWGPL,19.4
6,GYKLWETETSWWFVPA,14
7,GAGELEWYPIWWDVTH,17.3
8,AWFEGPFDTSHWQWEA,7.72
9,SSMWWTDTGDMYLRPE,4.88

# Molecular target: T2, SHC1 149-317 PID (domain begin residue: …
# Experiment: as above
# Outline: as §1
row,Binder,phage ELISA signal ratio
1,PKWEFFQDHTQDHHNQ,6.37
2,LEEHWQWWVDDMMPME,4.84
3,EWGIMDSEWWGRYYEM,6.81
4,WEGYYQFLVPDTHTSE,18.9
5,GPMIGWNQEYIFFSEH,16.2
6,EWNKNLHWFEVFDQEV,20.3
7,HVQWINHSFMMDMPQN,15.5
8,ESEGSHYWNYFADAIA,18.2
9,QVDQGEYVYGFWWEVL,9.85

# Molecular target: T3, SPSB2 26-221 SPRY (domain begin …
# Experiment: as above
# Outline: as §1
row,Binder,phage ELISA signal ratio
1,DFNNNTGPRLAAETIV,11.5
2,YEEFLDLNSNLQGLKT,12.3
3,IVDTYWAMENNNVGTV,29.6
4,TGENNNVMPPHLSEHV,11.7
5,WREEPHFHRDENGNII,28.9
6,GFLDPNQNIVRETLIL,34.2
7,ERVMDLNGNWITKSVA,10.8
8,FEEMELVGDLNNNMMP,32.8
9,PWHARDMNGNWTQRIE,12.3
10,WLAQDYNNNHMWLDWK,27.1
11,MGQLQDMQNNNWVPIV,33.8
12,VVYTGVDHNGNMYPVR,9.45
13,RSDYARDANGNMVVEF,21.3
14,MVDLNGNTYSESMVAV,33.8
15,MEVFDMNGNYPVRSRT,25
16,YFYLDSNNNQVIPSSV,21.9
17,NTMWFDLWDINNNPLS,32.3
18,AHFELMNNNWLVPEFW,30.8
19,YYLDENQNWISEGFLW,12.1

# Molecular target: T4, SND1 650-910 TUDOR+SNase (domain begin …
# Experiment: as above
# Outline: as §1
row,Binder,phage ELISA signal ratio
1,YDWFSAVVEDQWEKVS,6.56
2,EELWDQWHSWVTEPDE,4.69
3,GDYMSMLFMQEWGPFN,5.51
4,MNFMDIWDHMAIPPEQ,7.06
5,PWDMIWDDPSWAPMLE,7.49

# Molecular target: T5, SPRED3 1-117 WH1 (domain begin residue: …
# Experiment: as above
# Outline: as §1
row,Binder,phage ELISA signal ratio
1,HEMFLWDGETVMQVWW,20.8
2,WMWDGLAVVHMVPESV,8.68
3,DPGWYWEPAMLEAEWA,28.4
4,MWMWDGMQVVHLFEQY,20.5
5,EQWWHTPQSVQAWINS,19.5
6,NDQYTWSQVHQGWLPL,26.5
7,LDWDWVQWHFDDAMRW,7.1
8,DVWYTTSESIIQYMQS,27.7
9,TPWWETTSTVMTYIKM,19.4
10,EPDYGTAWFQHMMQEW,31
11,WTWMGDEEVFYHESLL,23.8
12,VTPQEMWEEYIATLQI,23.4
13,WEWKDYEKVVHFQDMK,3.38

# Molecular target: T6, SPRED1 13-131 WH1 (domain begin …
# Experiment: as above
# Outline: as §1
row,Binder,phage ELISA signal ratio
1,WATVSEWGDWTTVVFN,3.55

# Molecular target: T7, SPAG1 615-745 TPR_1 (domain begin …
# Experiment: as above
# Outline: as §1
row,Binder,phage ELISA signal ratio
1,MDLLEQQMWQDYFLWH,3.83
